Hits are enriched below; roughly 11% of the tested compounds scored in any of these assays.
hNpr1 antagonist: Natriuretic polypeptide receptor (hNpr1) antagonism - Primary qHTS | Atrial natriuretic peptide receptor 1 (Homo sapiens), P16066 | HEK293 hNpr1 GloSensor cGMP, ANP-stimulated luminescence | Potency, µM (titrated, usually from 46.3 µM), for inactives: at the highest dose activity change, negative = inhibition, actives largely listed as inhibitors | 76,000 tested, 1.6% active | AID 1347048, 2019; calls by dose curve; further: nearly all actives have a fitted effect of over 60% in size
Target sequence (P16066 whole entry, looked up): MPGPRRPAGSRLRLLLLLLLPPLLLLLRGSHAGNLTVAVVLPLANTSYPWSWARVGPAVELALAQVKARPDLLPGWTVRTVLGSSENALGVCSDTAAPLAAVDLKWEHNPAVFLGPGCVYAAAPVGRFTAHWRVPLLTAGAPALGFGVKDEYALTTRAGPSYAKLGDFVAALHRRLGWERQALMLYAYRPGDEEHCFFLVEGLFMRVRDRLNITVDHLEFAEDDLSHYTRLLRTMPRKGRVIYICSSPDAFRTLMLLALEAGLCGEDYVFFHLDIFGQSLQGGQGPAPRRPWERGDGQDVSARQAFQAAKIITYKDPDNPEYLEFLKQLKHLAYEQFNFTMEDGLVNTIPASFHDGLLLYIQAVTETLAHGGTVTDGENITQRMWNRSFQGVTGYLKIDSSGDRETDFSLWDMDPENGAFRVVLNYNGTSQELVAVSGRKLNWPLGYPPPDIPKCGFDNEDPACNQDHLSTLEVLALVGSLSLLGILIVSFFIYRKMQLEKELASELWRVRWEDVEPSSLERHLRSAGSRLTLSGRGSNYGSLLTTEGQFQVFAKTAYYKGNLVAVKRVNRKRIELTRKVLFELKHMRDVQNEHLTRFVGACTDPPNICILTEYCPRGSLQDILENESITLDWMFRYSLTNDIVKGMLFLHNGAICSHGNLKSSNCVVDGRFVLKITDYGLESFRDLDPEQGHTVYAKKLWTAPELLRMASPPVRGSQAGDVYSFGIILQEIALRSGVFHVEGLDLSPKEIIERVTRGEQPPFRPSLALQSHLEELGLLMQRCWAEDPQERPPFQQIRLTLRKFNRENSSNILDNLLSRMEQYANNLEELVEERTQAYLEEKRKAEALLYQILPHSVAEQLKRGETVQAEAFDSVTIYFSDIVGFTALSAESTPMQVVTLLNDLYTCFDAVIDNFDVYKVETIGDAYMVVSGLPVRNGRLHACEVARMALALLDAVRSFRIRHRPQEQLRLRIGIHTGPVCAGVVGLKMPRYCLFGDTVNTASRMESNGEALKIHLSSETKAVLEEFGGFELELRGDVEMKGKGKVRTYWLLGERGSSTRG
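Compound pre-incubated 30 min at room temperature on GloSensor-loaded HEK293 cells stably carrying hNpr1 and the pGS-40F cGMP biosensor. Stimulation uses hNppA at 0.1 nM final; luminescence is taken at baseline and 20 min post-agonist.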
HEK cytotox: Cytotoxic Profiling in HEK 293 Cell Line of Diverse Libraries Using Quantitative High-Throughput Screening | HEK 293 viability, ATP luminescence (CellTiter-Glo), 48-72 h | Potency, µM (top dose mostly 115 µM), for the others: at the top dose activity change, negative = cytotoxicity, most hits filed as inhibitors | 94,000 tested, 6.6% active; further: nearly all actives have a fitted effect of over 60% in size
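Luminescence from cellular ATP, measured with CellTiter-Glo, indicates HEK 293 viability. Cells plated at 250 cells/well are treated with compound for 48 or 72 hr at 37 degree Celsius before reagent addition.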
3T3 cytotox: Cytotoxic Profiling in NIH 3T3 Cell Line of Diverse Libraries Using Quantitative High-Throughput Screening; 94,000 tested, 4.3% active; NIH 3T3 viability, CellTiter-Glo ATP luminescence, 48-72 h; AID 1345082, 2018; Potency, µM (doses to about 96.7 µM), for inactives: top-dose activity change, negative = cytotoxicity, usual class: inhibitors; further: nearly all actives have a fitted effect of over 55% in size
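Viability of NIH 3T3 cells after 48 or 72 hr compound treatment at 37 °C was assessed by CellTiter-Glo, with luminescence imaged following a 10 min room-temperature step.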
Luciferase inh: Firefly luciferase inhibition profiling of diverse chemical library using quantitative high-throughput screening | Potency, µM (highest dose often 115 µM), actives largely listed as inhibitors | 76,000 tested, 2.5% active | purified P. pyralis luciferase, luminescence, biochemical; further: nearly all actives have a fitted effect of over 65% in size
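Biochemical qHTS: compound (6-point titration) added to 10uM D-luciferin plus 10uM ATP in Tris acetate pH 7.5 buffer with Mg, Tween-20 and BSA, then purified enzyme at 10nM; light output imaged.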
Numbers without * were called inactive; i = inactive; ? = inconclusive; . = no result given; [ ] = dose if it differs, or a comment. Unless noted, the call rests on the fitted dose curve; in most records, active means well fitted curve in the direction sought with a large enough effect; inconclusive means small, poorly fitted or top-dose-only effect, or another doubt; inactive means no such curve, though single readings can be large; an effect the other way counts as inactive or inconclusive. On the % scale 0 is the no-effect control and ±100 the full control effect; potency means the concentration at half of the fitted maximal effect.

SMILES	hNpr1 antagonist	HEK cytotox	3T3 cytotox	Luciferase inh
COc1ccc(NC(=O)Cn2c(-c3ccc(F)cc3)nc(C)cc2=O)cc1OC	-10.6%	?	?	i
CC1=C[C@@H](CN2CCN(CCO)CC2)[C@H](C(C)C)C[C@H]1Cc1nnc(-c2ccc(N(C)C)cc2)o1	1.1%	14.1µM*	20µM*	i
O=C(c1cc(C2CC2)nc2c1c(C1CCCN1)nn2-c1ccccc1)N1CCC(F)CC1 (stereo not drawn)	.	?	31.6µM*	.
COc1ccc(-c2ccccc2C(=O)NC2CCC2)nn1	.	4.9%[172 µM]	-7.7%[138 µM]	.
CCN1C(=O)C2CC3(CCN(C(=O)Nc4ccc5c(c4)OCCO5)CC3)CN2C1=O (stereo not drawn)	0.3%	-16.1%	-1.6%	35.5µM*
Cn1cc(CN2CCCN(S(=O)(=O)c3ccccc3)CCC(=O)NCC2)c2ccccc21	-8.7%	?	?	i
Cc1cc(C2CC(C(=O)NCCc3ccccc3)CN(C(=O)C3CC3)C2)ccc1F (stereo not drawn)	-14.9%	?	31.6µM*	i
CCc1ccccc1NC(=O)CN(C)C(=O)C1CCN(c2cnn(Cc3ccccc3)c(=O)c2)C1 (stereo not drawn)	-9.9%	?	-20.7%	i
Cc1ccc(C(=O)N2CCC(N3C(=O)C4(CCCCC4)C3c3ccncc3)CC2)s1 (stereo not drawn)	0.5%	-14.8%	-23.0%	i
NC(=O)[C@H]1C[C@@H](O)[C@H](O)[C@H]2[C@@H]1SC(=Nc1ccccc1)N2CC1CCCCC1	-0.7%[70.6 µM]	-1.9%[172 µM]	-4.4%[174 µM]	i
O=C(Cc1ccc(F)cc1)NC1CCCN(c2ccc3nnc(-c4ccccc4)n3n2)C1 (stereo not drawn)	.	-27.7%	-40.2%	.
Cc1nnc(-c2cc(-c3ccsc3)ccn2)n1Cc1ccccc1	-11.0%[70.6 µM]	?	?	?
O=C(NC1CC1)c1nc(-c2cccc(C(F)(F)F)c2)c2ccccn12	-4.9%	?	?	i
CCOC(=O)C(C)N1CCOc2c(O)cc(-c3cccc(Cl)c3)cc2C1 (stereo not drawn)	?	44.7µM*	?	i
CC1=C[C@@H](CNC(=O)CN(C)C)[C@H](C(C)C)C[C@H]1Cc1nc2ccc(Cl)cc2[nH]1	-3.6%[70.6 µM]	?	89.1µM*	i
CC(C)[C@H]1NC(=O)[C@@H]2[C@@H](NC(=O)NC3CCCCC3)CCN2C1=O	2.7%[70.6 µM]	i	i	i
O=C(C1CCCC1)N1CCCC1C(=O)N1CCCC1c1nc2ccncc2[nH]1 (stereo not drawn)	.	0.4%	-9.0%	.
CNC(=O)C(C)(C)N1CCC[C@H]1C(=O)N1CCCCCC1	1.7%[70.6 µM]	i	2.7%[174 µM]	i
CC(C)NC(=O)c1cccc2c1CCN2C(=O)C1CC1	-1.6%	2.6%	?	i
CCCCN(Cc1ccccc1)Cc1nc(-c2ccc(C(=O)OC)cc2)no1	-8.3%	-11.0%	-11.5%	8.91µM*
COc1ccccc1-c1cccc(CN2CCC(N[S+](=O)([O-])c3ccccc3)CC2)c1	.	39.8µM*	31.6µM*	.
CCOC(=O)c1ccc(NC(=O)Cn2ccn3nc4c(c3c2=O)CCCCC4)cc1	-3.9%	44.7µM*	?	i
COc1cc(NC(=O)COc2ccc(-c3nnc4n3CCCC4)cc2)cc(OC)c1OC	3.7%	-22.8%	?	i
CCCN(C)c1nccnc1OC1CCN(C(=O)c2ccc(OC)cc2)C1 (stereo not drawn)	-14.8%	44.7µM*	-23.5%	39.8µM*
COCCNC(=O)c1nc(-c2c(C)cccc2C)c2ccccn12	-0.6%[70.6 µM]	35.5µM*	?	i
SMILES	hNpr1 antagonist	HEK cytotox	3T3 cytotox	Luciferase inh
COc1cccc(-c2ccc(C(=O)N3CCC(N[S+](=O)([O-])c4ccccc4)CC3)cc2)c1	.	20µM*	?	.
COc1ccc(C(=O)N2CCCC(n3cc(-c4nc(-c5ccccc5)no4)nn3)C2)cc1F (stereo not drawn)	?	20µM*	?	?
COc1cccc(NC(=O)Cn2c(N3CCCCC3)nc(C)c(C)c2=O)c1	-14.1%	?	?	i
CN(C)c1nccnc1OC1CCN(C(=O)c2ccoc2)C1 (stereo not drawn)	3.2%	22.5%	i	39.8µM*
O=[S+]([O-])(NC1CCN(Cc2cccc(-c3ccc(F)c(F)c3)c2)CC1)c1cccc(C(F)(F)F)c1	.	22.4µM*	14.1µM*	.
Cc1ccc(NC(=O)Nc2ccccc2)c(=O)n1CC(=O)N1CCN(c2ccccc2)CC1	-0.9%	?	i	11.2µM*
CC(=O)NCCNC[C@@H]1C=C(C)[C@H](Cc2nnc(-c3ccc(C)cc3)o2)C[C@H]1C(C)C	-21.3%[70.6 µM]	56.2µM*	39.8µM*	i
COCCNC(=O)C1CCCN1C(=O)c1cccc(-c2cccnc2)c1 (stereo not drawn)	.	1.9%	-13.4%	.
Cc1nccn1CCNC(=O)CCC[C@H]1NC[C@@H]2C[C@H]1CN(Cc1ccccc1)C2	-26.2%	-16.2%	-3.5%	i
Cc1noc(C)c1-c1cc2cc(C(C)C)oc2c(NC2CCN(C)CC2)n1	4.8%[70.6 µM]	31.6µM*	?	i
COc1cc(OC)cc(C(=O)N2CCC3(C2)NC(=O)N(Cc2ccc(Cl)cc2)C3=O)c1 (stereo not drawn)	4.6%	?	?	i
CNC(=O)c1cc(C2CC2)nc2c1c(C1CCCN1C(=O)c1ccc(C)cc1)nn2C (stereo not drawn)	.	-9.4%	-28.5%	.
CC1=C[C@@H](CNC(=O)CN(C)C)[C@H](C(C)C)C[C@H]1Cc1nc2ccc(C)cc2[nH]1	-3.9%[70.6 µM]	?	79.4µM*	i
CCCOCCCNC(=O)c1c(C)noc1-c1cc(OC)cc(OC)c1	-6.3%	?	-23.9%	i
CCOc1ccc(NC(=O)Cn2c(C)ccc(NC(=O)Nc3cccc(C)c3)c2=O)cc1	0.0%	39.8µM*	28.2µM*	?
C#CCNC(=O)c1nc(-c2cccnc2)c2cnccn12	12.6%[70.6 µM]	?	-22.4%[138 µM]	i
Nc1ncccc1CN1CCc2ncc(C(=O)NCc3ccccc3)n2CC1	?	?	?	i
O=C1NC2(CN(Cc3ccc(F)cc3)C2)Oc2ccccc21	0.0%[70.6 µM]	?	?	i
O=C(NC1CCCN(c2cc(-c3ccc(F)cc3)[nH]n2)C1)c1ccc(Br)o1 (stereo not drawn)	-20.5%	31.6µM*	?	?
CCC(O)c1cc2n(n1)CCN(c1nc(-c3ccccc3)nc3c1CCC3)C2 (stereo not drawn)	4.6%	?	?	i
CC(C)C[C@@H]1N[C@H](C(=O)NCc2ccccn2)Cc2cn(Cc3ccncc3)c3cccc1c23	-10.4%	25.1µM*	?	i
Cc1cc(C(=O)N(Cc2ccncc2)Cc2cccc(OCCc3ccc(F)cc3)c2)n(C)n1	-27.9%	?	?	i

Screening data: PubChem, National Center for Advancing Translational Sciences (NCATS)
